# Data reported in the supplement of paper PMC6555819.
# Key:
# Assay in all cases: PBM binding z-score (relative to random genomic background probes); higher = stronger binding; sequences stand for … in GC…GCGATTGACAGCGTAGAATGAAGG
# [1] = test system: FXR:RXRa (NR concentration 270 nM, RXRa partner concentration 90 nM)
# How it was run: (§1)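 Random background probes are the reference for binding z-scores. These scores derive from regression-normalized fluorescence on custom Agilent 4×180K protein-binding microarrays incubated 1 h with ligand-free nuclear receptor dimers. Binding was detected with antibodies against each partner (one per run).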
# [2] = test system: LXRa:RXRa (NR concentration 270 nM, RXRa partner concentration 90 nM)
# How it was run: as §1
# [3] = test system: LXRa homodimer (NR concentration 270 nM)
# How it was run: as §1
# [4] = test system: LXRb:RXRa (NR concentration 270 nM, RXRa partner concentration 90 nM)
# How it was run: as §1
# [5] = test system: LXRb homodimer (NR concentration 270 nM)
# How it was run: as §1
# [6] = test system: PPARa:RXRa (NR concentration 270 nM, RXRa partner concentration 90 nM)
# How it was run: as §1
# [7] = test system: PPARg:RXRa (NR concentration 180 nM, RXRa partner concentration 90 nM)
# How it was run: as §1
# [8] = test system: PPARg:RXRa 270nM:90nM, anti-RXR (NR concentration 270 nM, RXRa partner concentration 90 nM)
# How it was run: as §1
# [9] = test system: PPARg:RXRa 30nM:10nM, anti-RXR (NR concentration 30 nM, RXRa partner concentration 10 nM)
# How it was run: as §1
# [10] = test system: PPARg:RXRa 90nM:30nM, anti-RXR (NR concentration 90 nM, RXRa partner concentration 30 nM)
# How it was run: as §1
# [11] = test system: PPARg:RXRa DBDmut IVT, anti-RXR (DBD mutation: RXRa K156A/R161A, NR concentration 270 nM, RXRa partner concentration 90 nM)
# How it was run: as §1
# [12] = test system: PPARg:RXRa IVT, anti-PPARg (NR concentration 270 nM, RXRa partner concentration 90 nM)
# How it was run: as §1
# [13] = test system: PPARg DBDmut:RXRa IVT, anti-PPARg (DBD mutation: PPARg1 K132A/R137A, NR concentration 270 nM, RXRa partner concentration 90 nM)
# How it was run: as §1
# [14] = test system: PPARg DBDmut IVT, anti-PPARg (DBD mutation: PPARg1 K132A/R137A, NR concentration 270 nM)
# How it was run: as §1
# [15] = test system: PPARg homodimer (NR concentration 180 nM)
# How it was run: as §1
# [16] = test system: PXR:RXRa (NR concentration 270 nM, RXRa partner concentration 90 nM)
# How it was run: as §1
# [17] = test system: PXR homodimer (NR concentration 270 nM)
# How it was run: as §1
# [18] = test system: RARa:RXR (NR concentration 270 nM, RXRa partner concentration 90 nM)
# How it was run: as §1
# [19] = test system: RARa homodimer (NR concentration 270 nM)
# How it was run: as §1
# [20] = test system: RARb:RXRa (NR concentration 270 nM, RXRa partner concentration 90 nM)
# How it was run: as §1
Sequence,PBM binding z-score [1],PBM binding z-score [2],PBM binding z-score [3],PBM binding z-score [4],PBM binding z-score [5],PBM binding z-score [6],PBM binding z-score [7],PBM binding z-score [8],PBM binding z-score [9],PBM binding z-score [10],PBM binding z-score [11],PBM binding z-score [12],PBM binding z-score [13],PBM binding z-score [14],PBM binding z-score [15],PBM binding z-score [16],PBM binding z-score [17],PBM binding z-score [18],PBM binding z-score [19],PBM binding z-score [20]
CGTCAAAGTTCCACTAAGGTAACGTAAAGCACGC,0.0989,-0.0438,-0.0633,0.0124,0.0274,0.268,0.459,0.573,-0.0574,0.281,0.458,0.925,-0.504,0.445,0.404,0.17,0.428,2.22,0.139,0.704
ATCTCTAGGTAACCAAGTTCAGTAAATGCCGAAC,0.686,1.04,1.15,1.1,0.894,1.29,0.842,1.1,0.556,0.989,3.43,2.97,1.54,2.29,1.32,2.05,1.79,1.07,0.775,1.2
ATATGTAGGTTACAACCGGGTCATTCAGGCTATG,2.4,4.01,1.33,2.93,0.715,4.68,5.74,5.17,3.03,4.61,7.11,7.41,3.31,2.35,2.21,3.88,1.71,3.96,0.487,2.36
GCTTACGGGTTAAAGGTTATAGCATGAATAGAAT,4.76,4.09,0.422,4.17,0.397,5.9,8.86,7.5,6.81,8.18,1.96,4,0.8,1.12,1.78,4.18,0.49,6.08,1.07,2.31
CGAACTAGGGCATCCAGGACAGTGAATACATTGA,0.197,-0.226,-0.3,-0.431,-0.651,2.12,3.28,2.52,0.606,1.5,7.07,6.16,1.33,1.16,0.204,-0.0736,0.524,0.0025,-0.274,1.3
ATCTCTAGGTAAAAGTTCAGTGAATCCCGAGGAT,0.943,1.4,1.16,1.12,0.841,4.11,8.09,7.52,8.83,8.39,1.99,3.82,1.42,1.8,1.4,2.14,1.95,1.64,0.604,2.42
CGTTAAAGTTCAACTAAGGTAACGTAAAGCACGC,7.01,6.26,4.48,4.01,1.89,4.8,3.71,4.36,1.66,3.27,0.607,1.7,1.25,1.18,2.84,5.26,3.31,3.9,1.26,5.17
TATACAGGGTCAAAGGCCAGAGTGCGAATGTCGA,7.16,6.05,2.6,4.8,2.58,6.08,8.23,7.43,5.95,7.86,2.54,4.9,2.49,2.56,5.37,4.79,1.14,6.61,1.49,4.59
AGTCAAAGTTGACTAGGTAACGTAAGATTCAGCT,-0.527,-0.187,-0.527,-0.137,-0.608,1.41,2.01,2.7,0.453,1.91,1.93,2.8,0.549,0.744,-0.383,-0.11,-0.595,0.0496,-0.0612,1.13
TCTAGCAGGCCAGAGGGTAACTCAAGAGGTACGG,0.0239,-0.0819,-0.636,-0.399,-1.36,1.15,2.11,3.56,2.38,3.26,0.667,0.376,-0.698,-0.379,0.0885,-0.174,-0.643,-0.0159,-0.296,0.332
TTGCCTAGGTCAGATCGGGCCAGTATACGCTATA,2.67,1.04,-0.621,0.692,-0.831,1.51,0.532,0.852,-0.179,0.0126,0.589,1.07,-1.83,-1.18,0.162,1.47,-0.653,1.46,-0.953,3.07
AGAACGAGGGCCCGCTGAGTTGATAGCAGAGTAG,-0.807,-1.1,-0.871,-1.53,-1.19,-1.78,-0.00223,-1.4,-0.848,-1.55,-0.75,-0.481,-0.976,-0.618,-1.15,-0.97,-1.05,-1.3,-1.68,-0.616
TCTAGCAGGCCAGAGGGTCCCTCAAGAGGTACGG,-1.21,-0.594,-0.832,-1.08,-1.75,-0.293,0.254,1.14,1.15,0.873,0.4,-0.351,-0.654,-1.83,-0.97,-0.673,-1.06,-0.482,-1.2,-0.136
ACTCGGAGGAGAAAGGTCAGAGCTACGCCAGTGA,2.6,3.16,0.746,2.72,-0.215,3.8,3.76,4.3,2.61,4.29,0.262,1.73,-0.454,-0.291,2.29,3.09,0.0761,3.7,1.26,3.93
GCGACTGGGGCATCAGCAGGTTACTATAACTTAA,0.0216,-0.0377,-0.448,0.689,-0.343,1.27,0.884,1.05,-0.238,0.594,4.13,3.05,-0.371,-0.562,-0.0326,-0.0216,-0.178,0.369,-0.337,0.825
TCGAGTAGGTTACCAATGGGGCATTCTGCTTTCT,0.0174,1.11,-0.471,0.975,-0.712,1.33,0.0267,1.1,0.935,0.902,3.32,2.53,-0.301,-0.867,-0.334,-0.0891,-0.788,0.363,-0.932,0.902
CCTTACGAGTCACTGACAGGTTATAGCATTTGGA,0.777,1.14,0.907,1.29,0.779,0.873,0.529,0.102,0.331,0.375,0.816,0.0297,1.14,0.808,1.1,0.7,0.734,1.15,1.48,0.807
AAAACAGGGTCACTAGGCCAGAGTAGGTACGAAT,6.63,4.02,-0.0117,4,0.509,6.07,8.29,7.23,4.36,6.34,5.29,6.57,2.03,1.25,2.68,3.58,0.329,4.8,1.21,4.18
CCTCGGAGCACAACAGGAGGTCAGAGCTGCCAGA,0.811,1.54,1.97,1.4,-0.755,1.65,0.0996,0.038,-0.859,-0.308,-0.234,0.244,-0.72,-1.62,1.23,1.56,0.0895,2.01,0.0401,1.74
CAAACTAGGTCCCGAAAGGTCAAAGTCGAATGAC,5.02,5.71,5.76,5.44,1.82,5.54,4.62,5.24,2.11,4.36,4.2,4.78,0.419,0.865,3.35,5.58,1.52,6.01,1.91,4.74
TCGAGTAGGTGAGTCGGGGCATTCAGCCAACATA,-0.0608,-0.132,-0.66,0.164,-0.758,0.821,0.173,0.652,0.673,0.803,3.41,2.92,-0.294,-0.634,-0.137,-0.178,-0.0256,-0.138,-0.397,0.298
CAAACTACGTCACCGGAAGGTCAAAGTCCGCATG,3.24,3.3,3.72,3.48,1.01,3.5,1.14,1.71,0.159,1.15,0.517,1.61,0.449,1.03,2.68,3.83,1.39,4.14,1.23,3.3
CCGACTGGGGGATAAGGTTACCATAAGCCAGCCC,0.506,2.65,-0.0985,2.4,2.01,1.91,1.43,2.38,1.06,2.07,0.611,1.85,1.28,1.34,0.934,1.15,-0.306,1.64,0.448,0.896
CCTACTGGGCCATTCAGAGGTCATAGATCATATG,2.57,4,5.67,3.75,0.161,3.83,2.65,3.2,1.2,2.48,4.09,4.44,0.601,-0.0592,2.01,4.2,1.2,4.42,0.421,2.97
CAAACTAGCTCAAGGTCAAAGTCGGTTTGTGCCA,4.51,5.18,5.93,4.13,1.45,4.17,1.21,2.95,0.947,2.05,1.26,1.78,-0.371,-0.234,2.07,4.39,2.66,4.08,0.525,3.88
TCATATAGGAAAATGCTAGGTGAAAGTCCGATCT,1.09,0.845,0.237,0.489,-0.0669,0.728,0.487,2.3,4.01,3.28,2.71,0.68,0.369,0.466,0.42,0.59,0.397,0.636,1.22,0.176
TCTAGCAGGCCAGAGAGTCACTCAAGAGGTACGG,-0.122,0.066,-0.75,-0.374,-1.55,0.177,0.656,1.18,1.72,1.4,0.614,-0.685,-1.43,-1.33,-0.979,-0.468,-0.71,-0.29,-0.925,-0.0563
AACTCTAGGTAAAAGTTCAGTGAATCCCGAGGAT,1.13,1.42,1.21,0.973,0.00492,4.2,7.44,7.64,6.5,8.32,2.73,3.74,1.15,0.487,1.93,1.83,1.06,1.75,0.344,2.42
GCTATTAGTGGAAAGGGCAACCGAATGATTCTCG,0.118,0.287,-0.215,0.268,-0.406,1.68,1.88,3.6,1.97,3.34,0.437,0.575,0.104,-0.457,0.772,0.478,-0.0365,0.745,0.726,1.93
